# Laboratory results reported in PubChem BioAssay (NCI).
# This is part of a sample that, as a whole, favours compounds with a hit. Of some 83,000 tested, about 20% had one in any assay.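 Testing used 96-well plates and a 48-hour single-concentration exposure. Example: -40 means 40% of the starting cells died.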 Values without a mark were called inactive. Activity calls are given as the source filed them. Rule for the calls: active = growth percent below 10; inactive = the rest.
# Tested on: MDA-MB-468 breast
# Experiment: NCI-60 one-dose screen, 48 h (100 = growth as untreated, 0 = no growth, -100 = all killed)
# Settings: 10 µM unless noted
row,SMILES,growth
1,ClCCN(CCCl)c1ccc(/C=N/Nc2ncnc3nc[nH]c23)cc1,49.8%
2,Cn1cc(C(=O)C[n+]2ccccc2)c2ccccc21,88%
3,CC[PH+](CC)CC.O=COC1OC([S-])C(OC=O)C(OC=O)C1OC=O.[Au+] (stereo not drawn),-78.8% (active)
4,CCCCCCCC[N+](C)(CCCCCCCC)CCCCCCCC,-90.1% (active)
5,C/C(=N/OC(=O)N(C)C)c1ccc(Cl)cc1Cl,114%
6,C[C@]12CCC(=O)CC1CC[C@@H]1C2CC[C@@]2(C)C1CC[C@@H]2OC(=O)CC[Se][Se]CCC(=O)O[C@H]1CCC2[C@@H]3CCC4CC(=O)CC[C@]4(C)C3CC[C@@]21C (stereo partly drawn),77.5%
7,Cc1sc2c(c1C)C(c1ccc(Cl)cc1)=N[C@@H](CC(=O)OC(C)(C)C)c1nnc(C)n1-2,-10.8% (active)
8,COC(=O)[C@@H](C)C[C@H](Cc1ccccc1)NC(=O)c1csc([C@@H](C[C@H](C(C)C)N(C)C(=O)[C@@H](NC(=O)[C@H]2CCCN2C)C2CC2)OC(C)=O)n1,-9.22% (active)
9,ClCCN(CCCl)c1nc(Cl)c(C2CC(c3ccc(Cl)cc3)=NN2c2cc(Cl)cc(Cl)c2)s1 (stereo not drawn),112%
10,CC(/C=N/N=C(N)N)=N/N=C(N)N,93.9%
11,O=C/C=C/c1ccco1,106%
12,N#CC1(c2ccccc2)CCN(Cc2ccccc2)CC1,90.2%
13,C[C@]12CCC3[C@@H](C[C@@H]4SC(Nc5ccccc5)=N[C@@]45CC(=O)CC[C@]35C)[C@@H]1CCC2=O (stereo partly drawn),-26.8% (active)
